Records with an inconclusive call do not appear. Calls of active or inactive are those of the source. The call rests on the fitted dose curve; in most records, active means well fitted curve in the direction sought with a large enough effect in the signal ratio in the repeat runs (not every such curve was filed as active); inconclusive means weak or mixed curves, or a change in a side signal; inactive means no such curve, though single readings can be large or run the other way; the % refers to the signal ratio.

A short description of the test: qHTS assay to identify small molecule agonists of the NFkB signaling pathway (AID 1159509). Conditions: NFkB-bla ME-180 cells, beta-lactamase FRET ratio, 5 h; series mostly up to 61 µM. From the text: National Center for Advancing Translational Sciences [NCATS]
NIH Chemical Genomics Center [NCGC]
U.S. Environmental Protection Agency [EPA]
National Institutes of Environmental Health Sciences [NIEHS]
National Toxicology Program [NTP]
U.S. Food and Drug Administration [FDA]
Transcription factors and their stimulated target gene expression play pivotal roles across many cellular processes including responses to environmental stimuli. Proper regulation of associated pathways is critical to maintain cell health and function. Constitutive activation of transcription factor pathways has been implicated in tumors as it may block cellular functions such as apoptosis and lead to invasion and metastasis. One important transcription factor that stimulates gene expression in response to cytokines, UV radiation, and other stimuli is nuclear factor-kappa B (NFkB). To measure activation of the NFkB pathway, the CellSensor NFkB-bla ME-180 cell line (Life Technologies, Carlsbad, CA) that stably expresses beta-lactamase reporter gene under the regulation of a NF-kB response element was used. This assay allows measurement of the NFkB pathway activity induced by compounds in a ME-180 cell line. This system quantitates NF-kB activity using a FRET-based assay system where beta-lactamase expression disrupts FRET, allowing for fluorescent measurement of activity. This cell line has been used to screen the Tox21 10K compound library and to identify compounds that induce the NFkB pathway activity.
Tox21 Assay Protocol Summary:
NFkB-bla ME-180 cells were dispensed at 2,000 cells/6 uL of assay medium per well into black wall/clear-bottom 1536-well plates using a Multidrop Combi (ThermoFisher Scientific, Waltham, MA) dispenser. After the assay plates were incubated at 37 C and 5% CO2 for an overnight, 23 nL of compounds dissolved in DMSO, positive controls or DMSO only was transferred to the assay plate by a Pintool station (Kalypsys, San Diego, CA). The assay plates were incubated at 37 C and 5% CO2 for 5 hr. One uL of LiveBLAzer B/G FRET substrate (Life Technologies) was added using a Flying Reagent Dispenser (Aurora Discovery, San Diego, CA) and the plates were incubated at room temperature for 1.5 hr. Fluorescence intensity (405 nm excitation, 460 nm and 530 nm emissions) was measured using an Envision plate reader (PerkinElmer, Shelton, CT).
On the technique in general: Quantitative high-throughput screening tests each substance at several concentrations.
As to `CC(=O)C(=O)CC(C)C`, the result was inactive.
On to `O=C(O)CCCc1c[nH]c2ccccc12`, for which the outcome was inactive.
The entry for `Cc1cc(CCCOc2c(C)cc(-c3noc(C(F)(F)F)n3)cc2C)on1` is “inactive”.
Under `O=C(/C=C/c1ccc([N+](=O)[O-])cc1)c1ccccc1` stands “inactive”; under `CC(=O)NNC(C)=O`, “inactive”.
On to `CCCCCCCC/C=C/C(=O)O`, for which the result was inactive.
On to `Cc1c(C2(c3cc(Br)c(O)c(Br)c3C)OS(=O)(=O)c3ccccc32)cc(Br)c(O)c1Br`, for which the outcome was inactive.
Under `O=C(O)CO` stands “inactive”; under `CCN(Cc1cccc(S(=O)(=O)O)c1)c1ccc(C(=C2C=CC(=[N+](CC)Cc3cccc(S(=O)(=O)O)c3)C=C2)c2ccc(O)cc2S(=O)(=O)[O-])cc1`, “inactive”.
The entry for `CCCCCCC(O)CCCCCCCCCCC(=O)OC` (stereo not given) is “inactive”; for `O=CNNC=O` it is “inactive”; for `CNc1c2c(nn1C)CCCC2` it is “inactive”.
Consider `O=NN(CCCl)C(=O)NCCCl`, for which the outcome was inactive.
The entry for `COc1ccc2nc(S(=O)Cc3ncc(C)c(OC)c3C)[nH]c2c1` (stereo not given) is “inactive”; for `O=C(O)c1cccc(Oc2ccccc2)c1` it is “inactive”; for `Cc1cc([N+](=O)[O-])ccc1N` it is “inactive”.
Turning to `O=C(O)c1ccc(O)cc1O`, the result was inactive.
Under `CCOCCC(=O)OCC` stands “inactive”.
Under `COC(=O)Nc1nc2ccc(C(=O)C3CC3)cc2[nH]1` stands “inactive”.
For `Cc1ccc(Cl)cc1N`, the result was inactive.
Under `COc1ccc(C(=O)NCc2ccc(OCCN(C)C)cc2)cc1OC` stands “inactive”.
With `CC(CCc1ccc(O)cc1)NCCc1ccc(O)c(O)c1` (stereo not given), the outcome was inactive.
Consider `CC(C)c1ccc(C(=O)N=C(N)N)cc1S(C)(=O)=O`, for which the result was inactive.
The entry for `O=C(O)CCC(=O)c1ccc(-c2ccccc2)cc1` is “inactive”; for `Nc1nc(-c2ccc([N+](=O)[O-])cc2)cs1` it is “inactive”.
For `CN(C)CC/C=C1\c2ccccc2Sc2ccc(Cl)cc21`, the outcome was inactive.
For `COc1cc(OC)c2ccc(=O)oc2c1`, the result was inactive.
In the case of `CO[C@@H]1[C@@H](OC)[C@H](C)[C@@](O)(CC(=O)O)O[C@H]1[C@H](C)[C@H]1O[C@@]2(CC[C@@](C)([C@H]3CC[C@@](C)([C@@H]4O[C@@H]([C@H]5O[C@](C)(O)[C@H](C)C[C@@H]5C)C[C@@H]4OC4C[C@H](OC)[C@@H](OC)[C@H](C)O4)O3)O2)C[C@H](O)[C@H]1C` (stereo not given in full), the outcome was inactive.
As for `CC12CC3CC(C)(C1)CC(N)(C3)C2`, the result was inactive.
Under `CCCCCCCCCCCCCOC(=O)CCSCCC(=O)OCCCCCCCCCCCCC` stands “inactive”.
The entry for `CC(C)N=C=NC(C)C` is “inactive”.
As for `CC1CCCC(=O)C1=O` (stereo not given), the result was inactive.
Take `O=C(CCS)OCC(COC(=O)CCS)(COC(=O)CCS)COC(=O)CCS`: the outcome was inactive.
The entry for `CCCCCCCCCCCSCC(=O)O` is “inactive”.
The entry for `CCCCCCC(O)CCOC(C)=O` (stereo not given) is “inactive”; for `O=S(=O)(Cl)c1c(Cl)cccc1Cl` it is “inactive”.
The entry for `Nc1ccc(N=Nc2ccc(N)cc2)cc1` is “inactive”; for `CCCCCCCC/C=C\CCCCCCCC(=O)OCCO` it is “inactive”; for `Cc1ccc2c(c1[N+](=O)[O-])C(=O)c1ccccc1C2=O` it is “inactive”.
In the case of `Cc1ccc2c(c1)CCCN2`, the result was inactive.

The values above are taken from PubChem BioAssay (Tox21).
